In PubChem BioAssay AID1159580 (chemical genetic matrix, 2015):
Values joined by “and” are separate entries in the source; they are usually repeats but may differ in a detail not shown here. Equal values may be shown once. Out of some 5,500 compounds screened, about 2,000 (36%) were called active. About 18% were inconclusive and are not listed. No stated cut-off is given here; in the data, active means normalized growth mostly below about 0.91 (no sharp cut-off); inconclusive means no clear call, values can overlap the other calls; inactive means mostly above about 0.92. This is one part of the list.

Assay: chemical genetic growth profiling, strain panel (AID 1159580);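 further: tested at 20 µM; growth read once vehicle control cultures reached saturation at 30 °C; 1 = growth at the plate median or of vehicle wells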
Conditions: S. cerevisiae deletion strains, growth OD

Measured: normalized growth

CCOC(=O)[C@H](CCc1ccccc1)N[C@@H](C)C(=O)N1CCC[C@H]1C(=O)O
inactive: locus YAL021C, strain ccr4, stronger effect = lower value 0.98 | locus YAL026C, strain drs2, stronger effect = lower value 1 | locus YAL030W, strain snc1, stronger effect = lower value 0.992 | locus YBL061C, strain skt5, stronger effect = lower value 0.987 | locus YBR009C, strain hhf1, stronger effect = lower value 1.01 | locus YBR021W, strain FUR4, stronger effect = lower value 1.01 | locus YBR023C, strain chs3, stronger effect = lower value 0.988 | locus YBR171W, strain sec66, stronger effect = lower value 0.979 | locus YBR229C, strain ROT2, stronger effect = lower value 1 | locus YBR231C, strain swc5, stronger effect = lower value 1 | locus YBR279W, strain paf1, stronger effect = lower value 0.973 | locus YCL011C, strain gbp2, stronger effect = lower value 0.976 | locus YCL016C, strain dcc1, stronger effect = lower value 0.969 | locus YCL029C, strain bik1, stronger effect = lower value 1.02 | locus YCL061C, strain MRC1, stronger effect = lower value 1.01 | locus YCL069W, strain vba3, stronger effect = lower value 0.988 | locus YCR088W, strain abp1, stronger effect = lower value 0.995 | locus YDL005C, strain med2, stronger effect = lower value 0.995 | locus YDL035C, strain GPR1, stronger effect = lower value 1.03 | locus YDL040C, strain nat1, stronger effect = lower value 0.992 | locus YDL074C, strain BRE1, stronger effect = lower value 1.02 | locus YDL101C, strain DUN1, stronger effect = lower value 1.01 | locus YDL134C, strain PPH21, stronger effect = lower value 1.01 | locus YDL185W, strain tfp1, stronger effect = lower value 1.01 | locus YDL192W, strain arf1, stronger effect = lower value 1.01 | locus YDR001C, strain nth1, stronger effect = lower value 0.996 | locus YDR069C, strain doa4, stronger effect = lower value 0.984 | locus YDR101C, strain arx1, stronger effect = lower value 0.994 | locus YDR137W, strain rgp1, stronger effect = lower value 0.988 | locus YDR159W, strain sac3, stronger effect = lower value 0.937 | locus YDR162C, strain NBP2, stronger effect = lower value 1.01 | locus YDR195W, strain ref2 0.981 | locus YDR297W, strain sur2, stronger effect = lower value 1 | locus YDR318W, strain mcm21, stronger effect = lower value 1.02 | locus YDR334W, strain swr1, stronger effect = lower value 0.998 | locus YDR335W, strain msn5, stronger effect = lower value 0.991 | locus YDR388W, stronger effect = lower value 1.02 | locus YDR392W, strain spt3, stronger effect = lower value 0.923 | locus YDR502C, strain sam2, stronger effect = lower value 1.01 | locus YEL003W, strain gim4, stronger effect = lower value 1 | locus YEL037C, strain rad23, stronger effect = lower value 0.988 | locus YEL061C, strain CIN8 (second series), stronger effect = lower value 0.999 | locus YEL061C, strain CIN8, stronger effect = lower value 0.999 | locus YER015W, strain faa2, stronger effect = lower value 1 | locus YER016W, strain bim1, stronger effect = lower value 0.98 | locus YER110C, stronger effect = lower value 1.02 | locus YER111C, strain swi4, stronger effect = lower value 0.985 | locus YER155C, strain BEM2 (second series), stronger effect = lower value 1.02 | locus YER155C, strain BEM2, stronger effect = lower value 0.996 | locus YER167W, strain BCK2, stronger effect = lower value 0.997 | locus YFR010W, strain ubp6, stronger effect = lower value 1.01 | locus YGL078C, strain dbp3, stronger effect = lower value 1.01 | locus YGL086W, strain mad1, stronger effect = lower value 0.998 | locus YGL167C, strain pmr1, stronger effect = lower value 0.99 | locus YGL173C, strain kem1, stronger effect = lower value 0.995 | locus YGL227W, strain vid30, stronger effect = lower value 0.996 | locus YGL240W, strain doc1, stronger effect = lower value 0.985 | locus YGL248W, strain PDE1, stronger effect = lower value 1 | locus YGL253W, strain hxk2, stronger effect = lower value 0.987 | locus YGR078C, strain PAC10, stronger effect = lower value 1.02 | locus YGR135W, strain pre9, stronger effect = lower value 1.02 | locus YGR252W, strain gcn5, stronger effect = lower value 1.05 | locus YHR013C, strain ard1, stronger effect = lower value 0.967 | locus YHR027C, strain rpn1, stronger effect = lower value 1.01 | locus YHR030C, strain SLT2, stronger effect = lower value 0.998 and 1.03 | locus YHR079C, strain IRE1 (second series), stronger effect = lower value 1.01 | locus YHR079C, strain IRE1, stronger effect = lower value 1.05 | locus YHR094C, strain hxt1, stronger effect = lower value 1.01 | locus YHR129C, strain ARP1, stronger effect = lower value 0.998 | locus YHR142W, strain chs7, stronger effect = lower value 0.98 | locus YHR200W, strain rpn10, stronger effect = lower value 1.01 | locus YIL066C, strain RNR3, stronger effect = lower value 1.01 | locus YIL073C, strain SPO22, stronger effect = lower value 1.07 | locus YIL125W, strain kgd1, stronger effect = lower value 1.01 | locus YIR030C, strain dcg1, stronger effect = lower value 1.01 | locus YJL092W, strain hpr5, stronger effect = lower value 1 | locus YJL095W, strain BCK1 (second series), stronger effect = lower value 1 | locus YJL095W, strain BCK1, stronger effect = lower value 1.02 and 1.03 | locus YJL115W, strain asf1, stronger effect = lower value 0.989 | locus YJL129C, strain trk1, stronger effect = lower value 0.954 | locus YJL134W, strain LCB3, stronger effect = lower value 1 | locus YJL154C, strain vps35, stronger effect = lower value 0.99 | locus YJL164C, strain tpk1, stronger effect = lower value 0.98 | locus YJL166W, strain qcr8, stronger effect = lower value 1 | locus YJL168C, strain set2, stronger effect = lower value 1.01 | locus YJL187C, strain SWE1 (second series), stronger effect = lower value 1.01 | locus YJR043C, strain POL32, stronger effect = lower value 1.03 | locus YJR066W, strain TOR1, stronger effect = lower value 0.985
